Experimental data taken from PMC5540273 (PLoS ONE, 2017).

Assays:
Conditions in all cases: concentration: 1 μM, replicates: in singlicate; n = 1
PRKCE = system: PRKCE
PRKCH = system: PRKCH
PRKCI = system: PRKCI
PRKCQ = system: PRKCQ
PRKD1 = system: PRKD1
PRKD2 = system: PRKD2
PRKD3 = system: PRKD3
PRKG1 = system: PRKG1
PRKG2 = system: PRKG2
PRKR = system: T1, PRKR
T1 construct: gene EIF2AK2

PRKX = system: PRKX
PRP4 = system: PRP4
PYK2 = system: T2, PYK2
T2 construct: gene PTK2B

QSK = system: QSK
RAF1 = system: RAF1
RET = system: RET
RIOK1 = system: RIOK1
RIOK2 = system: RIOK2
RIOK3 = system: RIOK3
RIPK1 = system: RIPK1
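Also: KINOMEscan kinase panel screen.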

Compound | %Inh (PRKCE) [%] | %Inh (PRKCH) [%] | %Inh (PRKCI) [%] | %Inh (PRKCQ) [%] | %Inh (PRKD1) [%] | %Inh (PRKD2) [%] | %Inh (PRKD3) [%] | %Inh (PRKG1) [%] | %Inh (PRKG2) [%] | %Inh (PRKR) [%] | %Inh (PRKX) [%] | %Inh (PRP4) [%] | %Inh (PYK2) [%] | %Inh (QSK) [%] | %Inh (RAF1) [%] | %Inh (RET) [%] | %Inh (RIOK1) [%] | %Inh (RIOK2) [%] | %Inh (RIOK3) [%] | %Inh (RIPK1) [%]
Cc1nnc(-c2ccc(C)c(-c3ccc(C(=O)O)cc3)c2)o1 [GW608005] | 0 | 0 | 0 | 5 | 0 | 0 | 19 | 0 | 0 | 0 | 0 | 8 | 0 | 0 | 0 | 2 | 15 | 19 | 0 | 5
CCC(=O)c1c(-c2ccccc2)c2cc(Cl)ccc2c(=O)n1Cc1cc(S(C)(=O)=O)n(CC(N)=O)n1 | 0 | 80 | 12 | 0 | 0 | 0 | 0 | 0 | 0 | 0 | 0 | 38 | 0 | 0 | 11 | 1 | 1 | 0 | 0 | 0
COC(=O)c1c(-c2ccccc2)c2cc(C)ccc2c(=O)n1Cc1ccccc1 | 0 | 0 | 0 | 36 | 0 | 8 | 0 | 0 | 0 | 0 | 0 | 4 | 0 | 0 | 66 | 13 | 3 | 0 | 0 | 0
Nc1nc(-c2ccccc2F)c(-c2ccnc3ccccc23)s1 [GW560459] | 17 | 11 | 13 | 0 | 0 | 0 | 27 | 1 | 0 | 0 | 4 | 33 | 0 | 0 | 8 | 0 | 40 | 52 | 25 | 0
O=c1cc(N2CCOCC2)nc2n(Cc3ccc(F)c(Cl)c3)ccn12 [GSK2297099] | 0 | 12 | 0 | 26 | 0 | 0 | 12 | 0 | 0 | 15 | 20 | 17 | 0 | 2 | 54 | 0 | 5 | 18 | 14 | 1
COC(=O)c1c(-c2ccccc2)c2cc(Br)ccc2c(=O)n1Cc1ccc(S(C)(=O)=O)cc1 | 1 | 4 | 0 | 37 | 0 | 0 | 0 | 0 | 8 | 0 | 28 | 0 | 6 | 0 | 27 | 16 | 0 | 19 | 0 | 0
COc1ccc(-n2cnc3c(N)ncnc32)cc1 [SKF-97236] | 0 | 23 | 28 | 0 | 0 | 1 | 5 | 14 | 33 | 0 | 15 | 0 | 0 | 0 | 0 | 34 | 14 | 28 | 0 | 0
CN1C(=O)C(Nc2cc(Cl)c(O)c(Cl)c2)=C(c2ccc(Cl)cc2)C1=O [SB-404321] | 0 | 0 | 3 | 0 | 54 | 0 | 0 | 0 | 0 | 4 | 0 | 17 | 1 | 0 | 10 | 0 | 0 | 0 | 0 | 0
CCS(=O)c1ccc(-c2coc3ccc(-c4nnc(C)o4)cc23)cc1 (stereo not shown) | 0 | 0 | 0 | 14 | 0 | 0 | 0 | 21 | 9 | 0 | 0 | 21 | 0 | 0 | 0 | 0 | 0 | 15 | 0 | 1
Nc1n[nH]c2nnc(-c3ccccc3)c(-c3ccccc3)c12 [GW554060] | 15 | 14 | 16 | 12 | 0 | 0 | 17 | 0 | 0 | 0 | 18 | 8 | 0 | 0 | 18 | 0 | 32 | 13 | 0 | 0
CCC(=O)c1c(-c2ccccc2)c2cc(Cl)ccc2c(=O)n1Cc1cc(S(C)(=O)=O)n(CC(F)F)n1 | 0 | 6 | 0 | 8 | 0 | 0 | 0 | 0 | 0 | 0 | 1 | 6 | 0 | 0 | 6 | 0 | 0 | 13 | 25 | 1
